Bioassay records as filed in PubChem BioAssay.
TIM10 inh = growth inhibitors of TIM10 yeast strain; inhibition, % at 10 µM; AID 463195; S. cerevisiae TIM10 strain growth, BacTiter-Glo luminescence, 24 h; 330,000 tested, 1.4% active;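 active means inhibition of 40% or more at the single tested concentration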;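 further: wild-type TIM10 isogenic control strain grown at permissive 25 °C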
NLRP3 yeast inh = NALP3 inhibition in yeast. 330,000 tested, 0.39% active. AID 2825. Yeast reconstituted NLRP3/ASC/caspase-1, beta-gal luminescence, 24 h. inhibition, % at 10 µM;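 active means inhibition of 50% or more; inactive means inhibition below 50%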
CR mimetic SO = lowers age-related superoxide in aged yeast cells; S. cerevisiae aged cells, superoxide DHE fluorescence; active compounds read low; superoxide response (% of plate mean), % at 10 µM; 330,000 tested, 0.18% active; AID 2690;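 active means superoxide response under a set limit, about three screen SD below normal, cut at about 65% in these data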;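 further: yeast aged for seven days with compound at 30 °C before DHE staining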
tim23-1 inh = inhibits growth of tim23-1 mutant yeast. S. cerevisiae tim23-1 growth, BacTiter-Glo luminescence, 24 h. inhibition, % at 20 µM. 330,000 tested, 1.3% active. AID 463212;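 active means growth inhibition of the mutant yeast at or above 50%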;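 further: temperature-sensitive mutant grown at 25 °C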
tim10-1 inh = tim10-1 yeast growth inhibition. S. cerevisiae tim10-1 ts strain growth, BacTiter-Glo, 24 h. inhibition, % at 20 µM. 330,000 tested, 2.2% active;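 active means inhibition of at least 40%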;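 further: mutant grown at 25 °C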
tim10 confirm = confirmation of TIM10 yeast growth inhibitors; shares compounds with TIM10 inh; S. cerevisiae tim10 strain growth, BacTiter-Glo luminescence, 24 h; inhibition, % at 10 µM; 4,600 tested, 63% active;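 active means inhibition of yeast growth at or above a set limit in either of two replicates at 10 µM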; further: this counterscreen used the strain with wild-type TIM10
Numbers stand for hits; i = inactive; nt = not tested or not shown. A selection: hits, their analogues and other compounds. The true share with any hit is near 3.8%.

SMILES	TIM10 inh	NLRP3 yeast inh	CR mimetic SO	tim23-1 inh	tim10-1 inh	tim10 confirm
NC(=O)N/N=C/c1ccc([N+](=O)[O-])o1	i	i	i	i	i	nt
O=C(c1cc(C(=O)N2CCCC2)cc([N+](=O)[O-])c1)N1CCCC1	i	i	i	i	i	nt
CC[C@@]12C(=O)N(c3ccc(OC)cc3)C(=O)N1[C@H](c1ccc(Cl)cc1)[C@@H]1C(=O)N(C3CCCCC3)C(=O)[C@@H]12	i	i	i	i	i	nt
CC(C)CC(=O)NC(=S)Nc1cccc(NC(=O)c2ccccc2)c1	46.7	i	i	i	i	33.3
C[C@H](CCC(=O)O)[C@H]1CC[C@H]2[C@@H]3[C@H](O)C[C@@H]4C[C@H](O)CC[C@]4(C)[C@H]3CC[C@]12C	i	i	i	i	i	nt
O=C(Nc1c(-c2ccccc2)nc2ccccn12)c1cccs1	i	i	i	i	i	nt
Cc1cc(Cl)c(C)c(S(=O)(=O)Oc2ccccc2NC(=O)CCC(=O)O)c1Cl	i	i	i	i	i	nt
CN(C)CCCN(C(=O)c1nc2ccccc2s1)c1nc2ccc(F)cc2s1	i	i	i	i	i	nt
COc1ccc(NC(=S)NCCc2ccc(Cl)cc2)c(OC)c1	41	i	i	i	i	i
CC(C)(C)n1nnnc1C(c1cccc(C#N)c1)N1CCCc2ccccc21 (stereo unspecified)	43.0	i	i	i	i	i
CC(c1ccco1)N(C(=O)c1ccccc1NS(=O)(=O)c1cc([N+](=O)[O-])ccc1Cl)c1ccccn1 (stereo unspecified)	45	i	i	i	i	34
CC1CCC(NC(=O)Cn2c(=O)oc3ccccc32)CC1 (stereo unspecified)	i	i	i	i	i	nt
CCn1c(=O)c([N+](=O)[O-])c(Cl)c2ccccc21	78	i	i	i	i	79
COc1ccc(OC)c(/C=N/NC(=O)c2[nH]ncc2Br)c1	i	i	i	i	i	nt
CCOC(=O)/C=C1\NC(=O)C(C)S1 (stereo unspecified)	i	i	i	i	i	nt
COC(=O)[C@@H]1CCCN1C(=O)CCc1nnc(CCC2CCCCC2)o1	45	i	i	i	i	i
COc1ccc(CC(=O)NCC2CCCN(Cc3ccc(OC(F)(F)F)cc3)C2)cc1 (stereo unspecified)	98.5	i	i	i	i	i
O=c1c2ccccc2oc2cc(C#CC3(O)CCCCC3)ccc12	i	i	i	i	i	nt
O=C(CN1CCN(c2nc(-c3ccc(Cl)cc3)cs2)CC1)NCc1ccco1	42	i	i	i	i	29
Cc1oc(-c2cccc(F)c2)nc1CN1CCCCC1CCc1ccccn1 (stereo unspecified)	i	i	i	i	i	nt
CCn1c2ccccc2c2cc(CNCc3ccc(OC)cc3OC)ccc21	48.6	i	i	i	i	i
N#C/C(=C\c1ccc(C(=O)O)cc1)S(=O)(=O)c1cc(Br)ccc1Br	42.5	i	i	i	i	i
O=C1CCC(C(=O)OCC(=O)N2N=C3/C(=C/c4ccccc4)CCCC3C2c2ccccc2)N1 (stereo unspecified)	42.1	i	i	i	i	i
CNc1nc(N)c([N+](=O)[O-])c(Nc2ccccc2OC)n1	44	i	i	i	i	52
CCC1Oc2ccccc2C(=O)N(CC(=O)c2ccc3c(c2)OCCO3)C1=O (stereo unspecified)	i	i	i	i	i	nt
SMILES	TIM10 inh	NLRP3 yeast inh	CR mimetic SO	tim23-1 inh	tim10-1 inh	tim10 confirm
C=CCNc1nc(Nc2ccc([N+](=O)[O-])cc2)nc(OCC)n1	i	i	i	i	i	nt
CC(C)n1c(N2CCN(S(=O)(=O)c3cccc([N+](=O)[O-])c3)CC2)nc2ccccc21	41.0	i	i	i	i	34.5
N/C(=N\OC(=O)c1cccc(Cl)c1)c1cccnc1	i	i	i	i	i	nt
Cc1ccc(-c2noc(CSc3nnc(-c4ccncc4)n3-c3ccc(C)cc3)n2)cc1	42.8	i	i	i	i	38.9
COc1ccc(/C=N/NC(=O)c2ccoc2C)cc1COc1ccc(Cl)cc1	50.6	i	i	i	i	i
Cc1ccc(NC(=S)N/N=C/c2ccc([N+](=O)[O-])s2)cc1	46	i	i	i	i	i
CCn1cc([N+](=O)[O-])c(C(=O)N2N=C3/C(=C/c4cccs4)CCCC3C2c2cccs2)n1 (stereo unspecified)	41.1	i	i	i	i	i
NC(=O)c1cccnc1OCC(F)(F)F	i	i	i	i	i	nt
